Assay results from PubChem BioAssay (Tox21).
Records with an inconclusive call do not appear. Active and inactive are the calls of the source. Unless noted, calls follow the shape of the dose curve; as a rule, active = well fitted curve in the direction sought with a large enough effect in the repeat runs; inconclusive = weak or mixed curves; inactive = no such curve, though single readings can be large; an effect the other way counts as inactive or inconclusive.

How the values were obtained:
[1] = qHTS assay to identify small molecule agonists of the estrogen receptor alpha (ER-alpha) signaling pathway in the presence of an antagonist - cell viability counter screen (AID 1259386);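 also: series mostly up to about 92 µM; cells exposed to compounds for 22 h at 37 °C before the viability read; nearly all actives have a fitted effect of over 30% in size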
In short: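 ICI-182,780 at 10.0nM final accompanies the compound titration (15 concentrations, 22hr, 37C) on VM7Luc4E2 cells. The CellTiter-Fluor fluorescence readout runs in the same wells as the luciferase assay.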

[2] = target: Progesterone receptor (Homo sapiens) (UniProt P06401); assay: qHTS assay to identify small molecule agonists of the progesterone receptor (PR) signaling pathway (AID 1346784; calls by dose curve; also: nearly all actives have a fitted effect of over 30% in size)
Sequence of Progesterone receptor (Homo sapiens) (P06401 whole entry, looked up): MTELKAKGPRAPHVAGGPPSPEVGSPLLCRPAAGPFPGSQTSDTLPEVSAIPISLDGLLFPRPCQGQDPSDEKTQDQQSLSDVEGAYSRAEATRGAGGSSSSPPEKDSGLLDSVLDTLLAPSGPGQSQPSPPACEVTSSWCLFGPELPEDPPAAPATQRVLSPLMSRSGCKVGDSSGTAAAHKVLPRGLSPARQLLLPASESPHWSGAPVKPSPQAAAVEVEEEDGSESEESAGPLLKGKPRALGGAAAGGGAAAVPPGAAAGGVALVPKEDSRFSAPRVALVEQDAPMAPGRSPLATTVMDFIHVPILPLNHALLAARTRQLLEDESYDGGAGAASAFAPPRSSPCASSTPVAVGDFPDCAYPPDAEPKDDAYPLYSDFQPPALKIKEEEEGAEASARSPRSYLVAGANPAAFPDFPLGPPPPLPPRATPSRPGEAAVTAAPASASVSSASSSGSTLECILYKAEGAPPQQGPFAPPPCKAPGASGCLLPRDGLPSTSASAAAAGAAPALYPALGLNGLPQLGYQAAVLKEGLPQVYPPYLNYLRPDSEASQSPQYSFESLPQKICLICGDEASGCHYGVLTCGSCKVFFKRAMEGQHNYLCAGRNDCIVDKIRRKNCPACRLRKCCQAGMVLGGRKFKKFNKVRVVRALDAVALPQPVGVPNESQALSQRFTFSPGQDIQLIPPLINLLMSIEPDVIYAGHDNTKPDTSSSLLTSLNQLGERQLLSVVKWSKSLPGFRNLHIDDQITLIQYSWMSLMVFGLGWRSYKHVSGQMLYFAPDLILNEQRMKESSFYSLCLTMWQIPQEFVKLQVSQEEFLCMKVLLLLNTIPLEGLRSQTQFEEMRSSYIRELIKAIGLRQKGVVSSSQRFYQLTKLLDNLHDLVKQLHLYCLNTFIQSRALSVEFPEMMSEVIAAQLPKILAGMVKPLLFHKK
In short: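 Fluorescence from LiveBLAzer B/G FRET substrate cleavage (2 hr, RT) reported PR activation in PR-UAS-bla HEK 293T cells treated 16 hr at 37C/5% CO2 with compounds; medium contained 2% charcoal-stripped FBS.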

[3] = target: Progesterone receptor (Homo sapiens) (UniProt P06401); assay: qHTS assay to identify small molecule antagonists of the progesterone receptor (PR) signaling pathway (AID 1346795; active = well fitted inhibition curve with a large enough effect in the signal ratio in the repeat runs, not every such curve was filed as active; the % refers to the signal ratio; also: potency is read from the fitted curve at half-maximal effect)
In short: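 Fluorescence intensity measured 2 hr after adding beta-lactamase FRET substrate to PR-UAS-bla HEK293T cells that had been co-treated 16 hr with compound and 1 nM R5020 (final concentration) in 2% charcoal-stripped FBS.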

[4] = qHTS assay to identify small molecule antagonists of the progesterone receptor (PR) signaling pathway - cell viability counter screen (AID 1346798); also: nearly all actives have a fitted effect of over 50% in size; also: potency is read from the fitted curve at half-maximal effect
In short: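 CellTiter-Glo luminescence; PR-UAS-bla HEK293T, 3,000 cells/well; compound + R5020, 16 hr, 37C/5% CO2; 30 min RT before read.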

[5] = qHTS assay to identify small molecule agonists of the progesterone receptor (PR) signaling pathway - cell viability counter screen (AID 1346799; calls by dose curve; also: nearly all actives have a fitted effect of over 45% in size; also: potency is read from the fitted curve at half-maximal effect)
In short: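 In parallel with the beta-lactamase readout, cytotoxicity toward PR-UAS-bla HEK293T cells was measured by CellTiter-Glo luminescence following 16 hr compound incubation in 2% charcoal-stripped FBS medium.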

[6] = qHTS assay to identify small molecule antagonists of the TGF-beta/Smad signaling pathway - cell viability counter screen (AID 1346824); also: nearly all actives have a fitted effect of over 50% in size
In short: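 SBE-bla HEK 293T cells were plated overnight at 37 C, then given compounds in DMSO plus TGF-beta1 (added as 0.25 ng/mL solution) for 5 hr. After the bla read, CellTiter-Glo was added to the same wells and luminescence read after 30 min at room temperature.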

[7] = qHTS assay to identify small molecule agonists of the TGF-beta/Smad signaling pathway - cell viability counter screen (AID 1346829); also: top concentration of the series differs between compounds; nearly all actives have a fitted effect of over 45% in size
In short: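 After overnight seating at 37 C and 5% CO2, reporter cells got compounds for 5 hr and FRET substrate for 2 hr; cell viability then came from CellTiter-Glo luminescence.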

[8] = qHTS assay to identify small molecule agonists of the TGF-beta/Smad signaling pathway (AID 1346859; active = well fitted activation curve with a large enough effect in the signal ratio in the repeat runs, not every such curve was filed as active; the % refers to the signal ratio; also: series mostly up to about 77 µM)
In short: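 After overnight seeding, SBE-bla HEK 293T cells are dosed with compounds in DMSO and kept 5 hr at 37 C, 5% CO2. LiveBLAzer-type FRET substrate is then applied for 2 hr at room temperature.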

[9] = target: Thyrotropin-releasing hormone receptor (Homo sapiens) (UniProt P34981); assay: qHTS assay to identify small molecule antagonists of the thyrotropin-releasing hormone receptor (TRHR) signaling pathway (AID 1346877; active = well fitted inhibition curve with a large enough effect in the repeat runs, not every such curve was filed as active; also: series mostly up to about 51 µM)
Sequence of Thyrotropin-releasing hormone receptor (Homo sapiens) (P34981 whole entry, looked up): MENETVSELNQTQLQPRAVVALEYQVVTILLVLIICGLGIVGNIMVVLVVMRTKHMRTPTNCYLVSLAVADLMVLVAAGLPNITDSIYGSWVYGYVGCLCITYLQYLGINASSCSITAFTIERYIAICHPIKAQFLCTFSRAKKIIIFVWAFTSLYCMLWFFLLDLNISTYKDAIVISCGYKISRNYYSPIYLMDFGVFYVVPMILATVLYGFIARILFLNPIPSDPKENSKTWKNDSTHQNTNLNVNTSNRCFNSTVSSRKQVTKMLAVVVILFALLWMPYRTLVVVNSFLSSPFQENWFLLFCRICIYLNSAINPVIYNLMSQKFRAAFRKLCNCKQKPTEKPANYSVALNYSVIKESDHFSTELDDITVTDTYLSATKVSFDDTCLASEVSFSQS
In short: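 Screening used HEK293 cells engineered with TRHR, with a brief 5 min room-temperature compound exposure preceding addition of TRH to 1 nM. The read-out was kinetic calcium-dye fluorescence, concentration-response from 15 doses in triplicate.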

[10] = target: Thyrotropin-releasing hormone receptor (Homo sapiens) (UniProt P34981); assay: qHTS assay to identify small molecule agonists of the thyrotropin-releasing hormone receptor (TRHR) signaling pathway (AID 1346891; calls by dose curve;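 also: HEK293 cells expressing TRHR with calcium dye readout; series mostly up to about 58 µM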)
In short: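 Compounds were tested as agonists at 15 concentrations, in triplicate, on TRHR-Hek293 cells; calcium-sensitive dye fluorescence was recorded for 3 min following addition.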

[11] = Caspase-3/7 induction in HepG2 cells by small molecules, qHTS assay (AID 1346978); also: nearly all actives have a fitted effect of over 15% in size; also: potency is read from the fitted curve at half-maximal effect
In short: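 Wild-type HepG2 cells (2,000/well) were settled 5 h at 37 C, 5% CO2, then exposed to compounds in DMSO for 17 h. Caspase-3/7 activity was read by luminescence 30 min after adding Caspase-Glo 3/7 reagent at room temperature.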

[12] = Caspase-3/7 induction in CHO-K1 cells by small molecules, qHTS cell viability counter screen (AID 1346979); also: nearly all actives have a fitted effect of over 35% in size
In short: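 Viability readout by fluorescence (CellTiter-Fluor) on wild-type CHO-K1 cells exposed for 16hr at 37C and 5% CO2 to compounds delivered in DMSO; reagent incubated 1hr before reading.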

[13] = Caspase-3/7 induction in HepG2 cells by small molecules, qHTS cell viability counter screen (AID 1346981); also: series mostly up to about 92 µM; nearly all actives have a fitted effect of over 30% in size
In short: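 Multiplexed with the caspase-3/7 assay: HepG2 cells, 16 hr compound treatment, CellTiter-Fluor viability detection by fluorescence.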

[14] = target: Nuclear receptor subfamily 1 group I member 2 (Homo sapiens) (UniProt O75469); assay: Human pregnane X receptor (PXR) small molecule agonists, qHTS assay (AID 1346982); also: nearly all actives have a fitted effect of over 35% in size; also: potency is read from the fitted curve at half-maximal effect
Sequence of Nuclear receptor subfamily 1 group I member 2 (Homo sapiens) (O75469 whole entry, looked up): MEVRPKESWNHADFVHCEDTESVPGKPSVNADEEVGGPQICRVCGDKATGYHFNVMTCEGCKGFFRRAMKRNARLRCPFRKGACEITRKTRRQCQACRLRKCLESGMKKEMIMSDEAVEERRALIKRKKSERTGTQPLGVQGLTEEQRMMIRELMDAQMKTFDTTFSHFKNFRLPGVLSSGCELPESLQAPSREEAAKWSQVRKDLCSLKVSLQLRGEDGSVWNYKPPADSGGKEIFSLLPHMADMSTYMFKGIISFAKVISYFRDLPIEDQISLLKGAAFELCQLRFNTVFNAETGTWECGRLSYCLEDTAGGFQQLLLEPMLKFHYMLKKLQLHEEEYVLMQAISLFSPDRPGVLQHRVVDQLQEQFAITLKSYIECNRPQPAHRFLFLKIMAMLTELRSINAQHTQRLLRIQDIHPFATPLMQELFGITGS
In short: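 We seeded PXR-Luc HepG2 cells in assay medium containing 5% charcoal-stripped FBS, added compounds 5 hr later, incubated 24 hr, and read luminescence with ONE-Glo reagent.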

[15] = Human pregnane X receptor (PXR) small molecule agonists, qHTS cell viability counter screen (AID 1346977); also: nearly all actives have a fitted effect of over 50% in size
In short: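 Viability counter screen: CellTiter-Fluor signal in PXR-Luc HepG2 cells, 24hr compound exposure, 37C, 5% CO2.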

[16] = Caspase-3/7 induction in CHO-K1 cells by small molecules, qHTS assay (AID 1346980); also: nearly all actives have a fitted effect of over 15% in size
In short: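 Wild-type cells were seeded at 1,500 per well and settled 5 hr at 37 C, 5% CO2, then exposed to DMSO-dissolved compounds for 17 hr. Caspase-Glo 3/7 reagent was added, and luminescence was read after 30min at room temperature.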

[17] = target: Nuclear receptor subfamily 1 group I member 2 (Rattus norvegicus) (UniProt Q9R1A7); assay: Rat pregnane X receptor (rPXR) activation by small molecules, qHTS assay (AID 1346983); settings: rPXR luciferase reporter cells, One-Glo luminescence, 24 h; stronger effect = higher value; also: nearly all actives have a fitted effect of over 20% in size
Sequence of Nuclear receptor subfamily 1 group I member 2 (Rattus norvegicus) (Q9R1A7 whole entry, looked up): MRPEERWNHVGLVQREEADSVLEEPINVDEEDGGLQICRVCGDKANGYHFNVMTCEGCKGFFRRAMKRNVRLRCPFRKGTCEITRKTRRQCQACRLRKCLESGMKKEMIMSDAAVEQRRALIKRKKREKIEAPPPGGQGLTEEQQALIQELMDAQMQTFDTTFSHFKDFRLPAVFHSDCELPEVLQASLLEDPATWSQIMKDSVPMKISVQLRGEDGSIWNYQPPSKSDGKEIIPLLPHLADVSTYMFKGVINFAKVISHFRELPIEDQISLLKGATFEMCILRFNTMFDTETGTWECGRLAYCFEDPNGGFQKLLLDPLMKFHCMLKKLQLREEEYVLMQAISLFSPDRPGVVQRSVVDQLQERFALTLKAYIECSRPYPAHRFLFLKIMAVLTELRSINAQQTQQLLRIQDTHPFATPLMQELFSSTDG
In short: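 Cell-based rPXR luciferase reporter assay, 2,000 cells per well, rested 5hr at 37 C before compound addition in DMSO, then 24 hr at 37 C. One-Glo reagent was added and luminescence read after 30 min at room temperature.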

[18] = target: Nuclear receptor subfamily 1 group I member 2 (Homo sapiens) (UniProt O75469); assay: CYP3A4 induction through human pregnane X receptor (PXR) by small molecules, qHTS assay (AID 1346984); also: nearly all actives have a fitted effect of over 40% in size; also: potency is read from the fitted curve at half-maximal effect
In short: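 qHTS, concentration-response format: HepG2 DPX-2 line, PXR/CYP3A4-luc. Exposure 24 h, 37C. Substrate Luciferin-IPA 3uM final, 3 h. Detection One-Glo, 30 min RT.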

[19] = target: Nuclear receptor subfamily 1 group I member 2 (Homo sapiens) (UniProt O75469); assay: Human pregnane X receptor (PXR) activation by small molecules, qHTS assay (AID 1346985); also: nearly all actives have a fitted effect of over 40% in size
In short: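 DPX-2 cells (HepG2 co-transfected with a PXR response element and a CYP3A4-promoter luciferase construct) were seeded at 2,000 per well, rested 5 hr at 37C, then exposed to DMSO-dissolved compounds for 24 hr. Activation was read as luciferase luminescence.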
% is scaled to controls: 0 for no effect and ±100 for the full control effect.

CC(=O)c1ccc2c(c1)Cc1ccccc1-2
active: Potency [3] 12.2 µM | Potency [14] 54.5 µM
inactive: Potency [1] | Potency [2] | Potency [4] | Potency [5] | outcome [6] | outcome [7] | outcome [8] | outcome [9] | outcome [10] | Potency [11] | Potency [12] | Potency [13]

O=C(OCC(O)CO)c1ccccc1Nc1ccnc2c(C(F)(F)F)cccc12 (centres undefined)
active: Potency [3] 29.8 µM | Potency [14] 26.6 µM
inactive: Potency [1] | outcome [6] | outcome [7] | outcome [8] | outcome [9] | outcome [10] | Potency [15] | Potency [11] | outcome [16] | Potency [13]

OCCN(CCO)c1cccc(Cl)c1
inactive: Potency [1] | Potency [2] | Potency [3] | Potency [4] | Potency [5] | outcome [6] | outcome [9] | outcome [10] | Potency [15] | Potency [11] | Potency [12] | outcome [16] | Potency [14]

Cc1ccccc1C(=O)Nc1ccc(C(=O)N2CCCC(N(C)C)c3ccccc32)cc1 (centres undefined)
inactive: Potency [1] | Potency [2] | Potency [3] | Potency [4] | Potency [5] | outcome [6] | outcome [7] | outcome [9] | outcome [10] | outcome [16] | Potency [13]
active: Potency [11] 3.76 µM | Potency [14] 0.298 µM

CC(C)CCCCOC(=O)c1ccccc1C(=O)OCCCCC(C)C
inactive: Potency [1] | Potency [2] | Potency [5] | outcome [6] | outcome [7] | outcome [8] | outcome [9] | outcome [10] | Potency [15] | Potency [11] | Potency [12] | outcome [16] | Potency [13] | Potency [14]

CC1(CO)CN(c2ccccc2)NC1=O (centres undefined)
inactive: Potency [1] | Potency [2] | Potency [3] | Potency [4] | Potency [5] | outcome [7] | outcome [9] | outcome [10] | Potency [15] | Potency [11] | Potency [12] | outcome [16]
active: Potency [14] 61.1 µM

CCCOC(=O)C(C)O (centres undefined)
inactive: Potency [1] | Potency [2] | Potency [3] | Potency [5] | outcome [6] | outcome [7] | outcome [8] | outcome [9] | outcome [10] | Potency [15] | Potency [11] | Potency [12] | outcome [16] | Potency [14]

NCCS
inactive: Potency [1] | Potency [2] | Potency [3] | Potency [5] | outcome [6] | outcome [7] | outcome [8] | outcome [9] | outcome [10] | Potency [15] | Potency [11] | Potency [12] | Potency [13] | Potency [14] | max activation [17] -0.0213% | Potency [18] | Potency [19]

C=C(C)C(=O)OCc1ccccc1
active: Potency [4] 30.6 µM | Potency [5] 48.6 µM
inactive: Potency [1] | Potency [2] | Potency [3] | outcome [6] | outcome [7] | Potency [15] | Potency [11] | Potency [12] | outcome [16] | Potency [13] | Potency [14]

C=C(C)C(=O)OCC(C)(C)COC(=O)C(=C)C
inactive: Potency [1] | Potency [2] | Potency [3] | Potency [5] | outcome [9] | outcome [10] | Potency [15] | Potency [11] | Potency [12] | outcome [16] | Potency [13] | Potency [14]

Cc1cc(Cl)c(C)cc1Cl
inactive: Potency [1] | Potency [2] | Potency [3] | Potency [4] | Potency [5] | outcome [6] | outcome [7] | outcome [9] | outcome [10] | Potency [15] | Potency [11] | Potency [12] | outcome [16] | Potency [13] | Potency [14]

C=C(C)C(=O)OCCOP(=O)(O)OCCOC(=O)C(=C)C
inactive: Potency [1] | Potency [2] | Potency [3] | Potency [5] | outcome [6] | outcome [7] | outcome [9] | outcome [10] | Potency [15] | Potency [11] | Potency [12] | Potency [13] | Potency [14]

COc1ccc(-c2cc(=O)c3c(O)cc(O[C@@H]4O[C@H](CO[C@@H]5O[C@@H](C)[C@H](O)[C@@H](O)[C@H]5O)[C@@H](O)[C@H](O)[C@H]4O)cc3o2)cc1O
active: Potency [18] 12.6 µM
inactive: Potency [1] | Potency [2] | Potency [3] | Potency [4] | Potency [5] | outcome [6] | outcome [8] | outcome [9] | outcome [10] | Potency [15] | Potency [11] | Potency [12] | outcome [16] | Potency [13] | Potency [14] | max activation [17] -2.2% | Potency [19]

CCCCN
inactive: Potency [1] | Potency [2] | Potency [3] | Potency [4] | Potency [5] | outcome [6] | outcome [8] | outcome [9] | outcome [10] | Potency [15] | Potency [11] | Potency [12] | outcome [16] | Potency [13] | Potency [14]

CC1=CCC(C(C)C)=CC1
inactive: Potency [1] | Potency [2] | Potency [3] | Potency [4] | Potency [5] | outcome [6] | outcome [7] | outcome [8] | Potency [11] | Potency [12] | outcome [16] | Potency [13] | Potency [14]
